The results in this text go back to PubChem BioAssay (Tox21).

The nature of assay [1]: qHTS assay to identify small molecule antagonists of the estrogen receptor beta (ER-beta) signaling pathway - cell viability counter screen (AID 1259382).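 Note: HEK293T cells carrying ER-beta-UAS-bla reporter stimulated with estradiol; series mostly up to about 92 µM; nearly all actives have a fitted effect of over 55% in size.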 A digest of the protocol: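 HEK293T ER-beta-UAS-bla, 2% charcoal-stripped FBS; compounds + 1nM E2 16 hr 37C; CellTiter-Glo luminescence, 30 min RT.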
For orientation: In qHTS, concentration-response curves come from the screen itself.

Assay [2] in a line: qHTS assay to identify small molecule agonists or antagonists of the thyroid stimulating hormone receptor (TSHR) signaling pathway - wild type cell line counter screen (AID 1259384; calls by dose curve). A digest of the protocol: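 Wild-type HEK293 cells were plated 18 h at 37 C/5% CO2, pin-dosed with compound plus Ro20-1724 medium, held 30 min at room temperature, then given cAMP-d2 and anti-cAMP-cryptate; fluorescence was read after 1 h. Fifteen concentrations, triplicate.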

A short description of assay [3]: qHTS assay to identify small molecule agonists of the estrogen receptor alpha (ER-alpha) signaling pathway in the presence of an antagonist - cell viability counter screen (AID 1259386).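 Note: series mostly up to about 92 µM; cells exposed to compounds for 22 h at 37 °C before the viability read; nearly all actives have a fitted effect of over 30% in size.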 A digest of the protocol: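 Steps: 5-day stripped-FBS culture; seed and incubate 24hr; add ICI-182,780 (10.0nM final); pin 15-point compound titration; incubate 22hr at 37C; add CellTiter-Fluor at 21hr; read fluorescence.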

Assay [4] concerns the target Progesterone receptor (Homo sapiens) (UniProt P06401). The experiment in a line: qHTS assay to identify small molecule agonists of the progesterone receptor (PR) signaling pathway (AID 1346784; calls by dose curve; note: nearly all actives have a fitted effect of over 30% in size; note: potency is the fitted concentration of half-maximal effect). A digest of the protocol:
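Compounds were tested for PR agonism in HEK 293T cells bearing a beta-lactamase gene under UAS control. Treatment lasted 16 hr at 37C; signal came from fluorescence of a FRET substrate.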

For assay [5] the target is unchanged. The experiment in a line: qHTS assay to identify small molecule antagonists of the progesterone receptor (PR) signaling pathway (AID 1346795; active = well fitted inhibition curve with a large enough effect in the signal ratio in the repeat runs, not every such curve was filed as active; the % refers to the signal ratio). A digest of the protocol: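 In HEK293T cells bearing the PR-UAS-bla reporter, compound effects on promegestone-driven (1 nM) beta-lactamase expression are assessed after 16 hr using a fluorescent FRET substrate incubated 2 hr at room temperature.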

Assay [6] in a line: qHTS assay to identify small molecule antagonists of the progesterone receptor (PR) signaling pathway - cell viability counter screen (AID 1346798). Note: series mostly up to about 92 µM; nearly all actives have a fitted effect of over 50% in size. In outline:
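Following a 4 hr attachment, PR-UAS-bla HEK293T cells in charcoal-stripped FBS medium were exposed to compounds with R5020 for 16 hr; CellTiter-Glo was added and luminescence read after 30 min at room temperature.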

Assay [7] is described as follows: qHTS assay to identify small molecule agonists of the progesterone receptor (PR) signaling pathway - cell viability counter screen (AID 1346799; calls by dose curve; note: nearly all actives have a fitted effect of over 45% in size). In outline:
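Here, 3,000 PR-UAS-bla HEK293T cells per well were treated with compounds for 16 hr after a 6 hr preincubation at 37C and 5% CO2; cell viability is the CellTiter-Glo luminescence signal.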

Assay [8] can be described thus: qHTS assay to identify small molecule antagonists of the TGF-beta/Smad signaling pathway - cell viability counter screen (AID 1346824). Note: nearly all actives have a fitted effect of over 50% in size. In outline:
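SBE-bla HEK 293T cells were plated overnight at 37 C, then given compounds in DMSO plus TGF-beta1 (added as 0.25 ng/mL solution) for 5 hr. After the bla read, CellTiter-Glo was added to the same wells and luminescence read after 30 min at room temperature.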

Assay [9] can be described thus: qHTS assay to identify small molecule agonists of the TGF-beta/Smad signaling pathway - cell viability counter screen (AID 1346829). Note: top concentration of the series differs between compounds; nearly all actives have a fitted effect of over 45% in size. In outline:
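Tox21 qHTS format: SBE-bla HEK 293T cells treated with DMSO-dissolved compounds for 5 hr; CellTiter-Glo luminescence after 30 min at room temperature.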

Assay [10] in a line: qHTS assay to identify small molecule agonists of the TGF-beta/Smad signaling pathway (AID 1346859; active = well fitted activation curve with a large enough effect in the signal ratio in the repeat runs, not every such curve was filed as active; the % refers to the signal ratio; note: series mostly up to about 77 µM). In outline:
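Each well held 4,000 SBE-bla HEK 293T cells incubated overnight before compound addition; 5 hr later the cleavable FRET substrate went on for 2 hr at room temperature, and fluorescence was read at two emissions.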

Assay [11] addresses Thyrotropin-releasing hormone receptor (Homo sapiens) (UniProt P34981). Briefly: qHTS assay to identify small molecule antagonists of the thyrotropin-releasing hormone receptor (TRHR) signaling pathway (AID 1346877; active = well fitted inhibition curve with a large enough effect in the repeat runs, not every such curve was filed as active; note: series mostly up to about 51 µM). In outline: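 Human TRHR in HEK293 cells; inhibition of the intracellular calcium rise triggered by 1 nM TRH was followed by fluorescence over 3 min. Compounds were run at 15 concentrations, three replicates each.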

Assay [12] shares this target. The experiment in a line: qHTS assay to identify small molecule agonists of the thyrotropin-releasing hormone receptor (TRHR) signaling pathway (AID 1346891; calls by dose curve; note: series mostly up to about 58 µM). In outline: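 Screening of agonists relied on calcium signalling in HEK293 cells expressing human TRHR: dye loading 2 h at 37 °C preceded compound addition and a 3-min fluorescence time course.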
The nature of assay [13]: Human pregnane X receptor (PXR) small molecule agonists, qHTS cell viability counter screen (AID 1346977). Note: nearly all actives have a fitted effect of over 50% in size. A digest of the protocol:
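Tox21 qHTS format; PXR-Luc HepG2, 2,000/well, charcoal-stripped FBS 5%. Cpd exposure 24hr. Read: CellTiter-Fluor fluorescence, multiplexed with luciferase.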

Assay [14] is described as follows: Caspase-3/7 induction in HepG2 cells by small molecules, qHTS assay (AID 1346978). Note: nearly all actives have a fitted effect of over 15% in size. A digest of the protocol: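 Wild-type HepG2 cells (2,000/well) were settled 5 h at 37 C, 5% CO2, then exposed to compounds in DMSO for 17 h. Caspase-3/7 activity was read by luminescence 30 min after adding Caspase-Glo 3/7 reagent at room temperature.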
A short description of assay [15]: Caspase-3/7 induction in CHO-K1 cells by small molecules, qHTS cell viability counter screen (AID 1346979). Note: nearly all actives have a fitted effect of over 35% in size. A digest of the protocol:
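CellTiter-Fluor viability check, qHTS format: wild-type CHO-K1, 16hr compound treatment, 1hr reagent incubation, fluorescence read.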

Assay [16] can be described thus: Caspase-3/7 induction in HepG2 cells by small molecules, qHTS cell viability counter screen (AID 1346981). Note: series mostly up to about 92 µM; nearly all actives have a fitted effect of over 30% in size. A digest of the protocol:
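The parent HepG2 line is plated at 2,000 cells per well and rested 5 hr before compound pinning from DMSO stocks. Following a 16-hr treatment at 37 C, a fluorogenic live-cell substrate (CellTiter-Fluor) reports viability after 1 hr.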

In assay [17] the target is Thyrotropin receptor (Homo sapiens) (UniProt P16473). Briefly: qHTS assay to identify small molecule antagonists of the thyroid stimulating hormone receptor (TSHR) signaling pathway (AID 1259385; calls by dose curve; note: nearly all actives have a fitted effect of over 20% in size). A digest of the protocol: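 TSHR-HEK293 cells were plated and held 18 h at 37C/5% CO2, then given compound plus Ro20-1724 and stimulated with TSH at 1.5 ng/mL final. After 30 min at room temperature, cAMP was detected with cAMP-d2/anti-cAMP-cryptate (1 h) by fluorescence.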
Chain of Thyrotropin receptor (Homo sapiens) (P16473 whole entry, looked up): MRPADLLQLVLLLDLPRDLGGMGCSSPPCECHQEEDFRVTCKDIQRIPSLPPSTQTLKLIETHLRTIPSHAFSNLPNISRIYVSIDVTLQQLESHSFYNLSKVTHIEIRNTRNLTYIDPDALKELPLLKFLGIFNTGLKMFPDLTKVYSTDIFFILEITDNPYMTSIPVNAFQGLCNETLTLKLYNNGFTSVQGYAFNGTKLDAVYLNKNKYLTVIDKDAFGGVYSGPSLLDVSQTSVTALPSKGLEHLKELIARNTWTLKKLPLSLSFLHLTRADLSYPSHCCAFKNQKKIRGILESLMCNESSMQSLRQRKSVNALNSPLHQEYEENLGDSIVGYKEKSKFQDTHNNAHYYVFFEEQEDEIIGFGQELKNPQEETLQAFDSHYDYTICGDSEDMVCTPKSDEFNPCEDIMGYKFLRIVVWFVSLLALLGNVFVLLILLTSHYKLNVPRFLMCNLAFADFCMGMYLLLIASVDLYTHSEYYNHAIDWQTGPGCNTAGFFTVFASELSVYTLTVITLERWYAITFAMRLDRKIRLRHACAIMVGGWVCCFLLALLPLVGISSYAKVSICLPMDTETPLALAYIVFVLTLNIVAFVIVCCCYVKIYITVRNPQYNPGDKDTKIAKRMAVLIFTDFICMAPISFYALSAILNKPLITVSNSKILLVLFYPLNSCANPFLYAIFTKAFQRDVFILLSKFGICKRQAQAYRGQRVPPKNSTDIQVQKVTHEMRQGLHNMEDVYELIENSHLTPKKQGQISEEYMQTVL

A short description of assay [18]: Caspase-3/7 induction in CHO-K1 cells by small molecules, qHTS assay (AID 1346980). Note: nearly all actives have a fitted effect of over 15% in size. A digest of the protocol:
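Wild-type cells were seeded at 1,500 per well and settled 5 hr at 37 C, 5% CO2, then exposed to DMSO-dissolved compounds for 17 hr. Caspase-Glo 3/7 reagent was added, and luminescence was read after 30min at room temperature.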

Assay [19] has as its target Nuclear receptor subfamily 1 group I member 2 (Homo sapiens) (UniProt O75469). The experiment in a line: Human pregnane X receptor (PXR) small molecule agonists, qHTS assay (AID 1346982). Note: nearly all actives have a fitted effect of over 35% in size. A digest of the protocol: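 After plating in 5% charcoal-stripped FBS and a 5 hr rest, PXR-Luc HepG2 cells received compounds in DMSO. Following 24 hr at 37 C, ONE-Glo was added and light output read.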

A number with no mark means an inactive call. Records with an inconclusive call do not appear. The source made the active and inactive calls. Unless noted, calls come from the whole dose curve; as a rule, active = well fitted curve in the direction sought with a large enough effect in the repeat runs; inconclusive = weak or mixed curves; inactive = no such curve, though single readings can be large; an effect the other way counts as inactive or inconclusive.

Chain of Thyrotropin-releasing hormone receptor (Homo sapiens) (P34981 whole entry, looked up): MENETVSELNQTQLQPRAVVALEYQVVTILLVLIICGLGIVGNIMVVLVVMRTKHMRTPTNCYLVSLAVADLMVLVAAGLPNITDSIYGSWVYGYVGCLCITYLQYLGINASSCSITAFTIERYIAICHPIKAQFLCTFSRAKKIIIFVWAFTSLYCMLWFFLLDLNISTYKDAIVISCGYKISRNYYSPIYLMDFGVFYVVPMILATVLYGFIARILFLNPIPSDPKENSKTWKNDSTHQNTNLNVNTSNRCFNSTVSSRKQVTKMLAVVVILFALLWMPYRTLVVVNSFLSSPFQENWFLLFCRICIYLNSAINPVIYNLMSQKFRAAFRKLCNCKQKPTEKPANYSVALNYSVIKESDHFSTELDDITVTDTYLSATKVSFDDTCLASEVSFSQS
Chain of Nuclear receptor subfamily 1 group I member 2 (Homo sapiens) (O75469 whole entry, looked up): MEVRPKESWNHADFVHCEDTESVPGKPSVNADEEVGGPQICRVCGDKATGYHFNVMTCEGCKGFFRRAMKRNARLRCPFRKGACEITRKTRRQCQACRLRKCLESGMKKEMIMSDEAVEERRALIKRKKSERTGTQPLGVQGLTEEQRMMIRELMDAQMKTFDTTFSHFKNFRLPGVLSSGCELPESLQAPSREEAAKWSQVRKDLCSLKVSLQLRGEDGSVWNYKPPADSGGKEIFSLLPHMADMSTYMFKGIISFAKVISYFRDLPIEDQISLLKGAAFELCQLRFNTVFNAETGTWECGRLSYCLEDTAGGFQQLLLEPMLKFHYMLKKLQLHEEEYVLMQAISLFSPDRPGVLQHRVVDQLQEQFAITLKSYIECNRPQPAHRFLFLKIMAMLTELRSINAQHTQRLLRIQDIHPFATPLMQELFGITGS
Chain of Progesterone receptor (Homo sapiens) (P06401 whole entry, looked up): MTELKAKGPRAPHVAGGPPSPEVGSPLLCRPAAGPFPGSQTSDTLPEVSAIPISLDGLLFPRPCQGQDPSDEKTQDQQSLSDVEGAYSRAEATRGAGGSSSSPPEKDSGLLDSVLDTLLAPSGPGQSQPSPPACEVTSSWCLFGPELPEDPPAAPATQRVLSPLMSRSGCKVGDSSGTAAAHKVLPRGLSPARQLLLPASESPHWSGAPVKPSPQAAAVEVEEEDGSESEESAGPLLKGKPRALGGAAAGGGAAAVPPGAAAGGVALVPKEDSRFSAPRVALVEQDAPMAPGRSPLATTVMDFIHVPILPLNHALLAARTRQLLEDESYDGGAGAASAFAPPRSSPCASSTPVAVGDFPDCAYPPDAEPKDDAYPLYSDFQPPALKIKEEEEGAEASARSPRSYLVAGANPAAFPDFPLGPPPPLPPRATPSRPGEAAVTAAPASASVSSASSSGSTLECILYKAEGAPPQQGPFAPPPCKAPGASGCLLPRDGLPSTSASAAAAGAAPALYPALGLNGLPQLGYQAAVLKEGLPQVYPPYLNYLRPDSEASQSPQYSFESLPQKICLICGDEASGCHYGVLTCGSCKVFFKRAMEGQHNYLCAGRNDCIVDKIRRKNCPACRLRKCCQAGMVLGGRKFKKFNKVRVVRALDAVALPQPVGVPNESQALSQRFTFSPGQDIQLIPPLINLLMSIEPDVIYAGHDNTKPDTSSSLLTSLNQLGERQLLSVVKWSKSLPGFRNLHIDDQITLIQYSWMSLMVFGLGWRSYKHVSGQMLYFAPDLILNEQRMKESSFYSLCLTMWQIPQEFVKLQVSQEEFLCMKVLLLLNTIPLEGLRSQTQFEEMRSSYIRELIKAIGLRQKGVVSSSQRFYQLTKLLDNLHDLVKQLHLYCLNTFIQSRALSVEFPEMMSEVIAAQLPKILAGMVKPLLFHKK

On to `CCCCCCCCCCCCCCCC(=O)NCCO`, for which the molecule was classed as inactive in assay [1], in assay [2], in assay [8], in assay [9], in assay [10] and in [11]. For the same molecule, the molecule was classed as inactive in [12] and in assay [14]. For the same molecule, the Potency entry in [3], in assay [4], in [5], in [6], in [7] and in assay [13] was “inactive” each time. For the same molecule, the Potency result in [15] and in assay [16] was “inactive” throughout.
Turning to `CCS(=O)(=O)CCn1c([N+](=O)[O-])cnc1C`, the molecule was classed as inactive in [1], in assay [2], in assay [17], in assay [8], in [9] and in assay [10]. The call in [11], in assay [12] and in assay [18] was inactive. Further, the Potency entry in [4], in assay [5], in assay [7], in [13], in assay [15] and in [16] was “inactive” in each case.
In the case of `CCCC(C)CC` (stereo unspecified), the result in [1], in assay [2], in [17], in assay [8], in [10] and in assay [14] was inactive. Besides, the call in [18] was inactive. The Potency entry in assay [4], in assay [5], in [6], in [7], in assay [13] and in assay [15] was “inactive” throughout. Besides, the Potency entry in assay [16] and in assay [19] was “inactive” each time.
On to `C/C=C(\C)C(=O)OCC/C=C\CC`, for which the molecule was classed as inactive in assay [1], in [2], in assay [17], in assay [8], in [9] and in assay [10]. Moreover, the call in [11], in assay [12], in assay [14] and in assay [18] was inactive. Also, the Potency result in assay [3], in [4], in [7], in [13], in [15] and in assay [16] was “inactive” in each case. In addition, the Potency result in assay [19] was “inactive”.
With `C[C@@H]1C[C@H]2[C@@H]3C[C@H](F)C4=CC(=O)C=C[C@]4(C)[C@@]3(F)[C@@H](O)C[C@]2(C)[C@@]1(O)C(=O)CO`, the outcome in assay [1], in assay [2], in assay [17], in assay [8], in assay [9] and in [10] was inactive. The outcome in [11], in [12] and in assay [18] was inactive. Also, the Potency entry in assay [3], in [7], in assay [13], in assay [15] and in assay [16] was “inactive” throughout. In assay [4], the Potency was 5.96 µM (active).
As to `CC(=O)OC(C)(C)Cc1ccccc1`, the result in assay [1], in assay [2], in assay [8], in assay [9], in [10] and in assay [14] was inactive. In addition, in assay [18], the outcome was inactive. Further, the Potency entry in assay [3], in assay [4], in assay [5], in assay [6], in assay [7] and in assay [15] was “inactive” each time. The Potency entry in [16] and in assay [19] was “inactive” in each case.
As to `C=C[C@@H](C)CCC=C(C)C`, the call in [1], in [2], in [17], in assay [8], in assay [9] and in assay [10] was inactive. Also, the molecule was called inactive in [11], in [12] and in assay [14]. Further, the Potency entry in [4], in [7], in [13], in assay [15], in [16] and in assay [19] was “inactive” each time.
Take `CC(=O)OCCCc1ccccc1`: the molecule was called inactive in assay [1], in assay [2], in assay [17], in assay [8], in assay [10] and in assay [18]. The Potency result in assay [4], in assay [5], in [6], in assay [7], in assay [15] and in assay [16] was “inactive” throughout. Besides, the Potency result in assay [19] was “inactive”.
